# Results reported in PubChem BioAssay (NCATS).
# Records with an inconclusive call do not appear. Active and inactive are the calls of the source. Unless noted, calls follow the shape of the dose curve; as a rule, active = well fitted curve in the direction sought with a large enough effect; inconclusive = small, poorly fitted or top-dose-only effect, or another doubt; inactive = no such curve, though single readings can be large; an effect the other way counts as inactive or inconclusive.
# Columns and labels:
# [1] = Dual reporter qHTS for antagonist of Pregnane X Receptor (hPXR) against the NCATS DSHEA and TCM libraries: Fluorescence Readout (AID 1920061); also: 0% is about no effect
# Summary of the method: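 hPXR-Luc HepG2 cells exposed 24 h at 37 C to compounds with 2 uM rifampicin in antagonist mode; luciferase luminescence measured by ONE-Glo, with CellTiter-Fluor viability read beforehand.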
# [2] = target: DNA dC->dU-editing enzyme APOBEC-3G (Homo sapiens) (UniProt Q9HC16); test: qHTS for inhibitors of Vif-A3G interactions: Validation (AID 588379); also: 0% is about no effect
# Summary of the method: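 Yellow fluorescence (Ex 488, Em 500-530) of Vif-coexpressing HeLa A3G-eYFP cells, scanned by Acumen cytometer, reports blocked A3G degradation. Cells plated at 700/well overnight at 37 deg C before compound addition, then a further overnight compound incubation at 37 deg C.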
# [3] = target: Phospholipid hydroperoxide glutathione peroxidase GPX4 (Homo sapiens) (UniProt P36969); test: Primary qHTS Assay for Inhibitors of Recombinant Selenoprotein Glutathione Peroxidase 4 (GPX4) (AID 1845192); settings: outcome: dose series up to 50 µM unless noted; also: % is scaled to controls: 0 for no effect and ±100 for the full control effect; nearly all actives have a fitted effect of over 65% in size
# Summary of the method: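 NADPH consumption followed by fluorescence at 340/450 nm, t=0 and after 15 min at room temperature. Reaction started with cumene hydroperoxide (0.5 mM final) after 30 min compound–GPX4 preincubation; final 200 nM GPX4, 100 nM GR, 1 mM GSH, 0.5 mM NADPH.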
# [4] = target: Lysosomal acid glucosylceramidase (Homo sapiens) (UniProt P04062); test: Glucocerebrosidase-p2 (AID 348; in the data active = potency below about 10 µM; also: potency is read from the fitted curve at half-maximal effect); settings: purified GBA, blue fluorogenic substrate, 40 min
# Summary of the method: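 Normal human glucocerebrosidase (0.2 nM) with blue fluorogenic substrate (80 uM final) in citrate/phosphate pH 5.9 with 10mM sodium taurocholate, 0.01% tween-20; 40 min RT, NaOH/glycine stop; fluorescence Ex 365/Em 440; AC50 from a titration from 0.6 nM upwards.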
# [5] = AP1 Signaling Pathway (AID 357; active = well fitted curve in either direction with a large enough effect, not every such curve was filed as active;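 also: ME-180 reporter cells stimulated with EGF at its EC50 level; % is scaled to controls: 0 for no effect and ±100 for the full control effect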); settings: ME-180 AP-1-bla reporter, EGF-induced, beta-lactamase ratio, 5 h; at 7.69 µM (top of the series) unless noted
# Summary of the method: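 A ratiometric CCF4 readout (405 nm excitation; 460 and 530 nm emission) quantified AP-1-driven beta-lactamase in ME-180 cells after 5 h with compound and EC50 EGF; AC50 values were derived for activators and inhibitors.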
# [6] = target: Cytochrome P450 1A2 (Homo sapiens) (UniProt P05177); test: p450-cyp1a2 (AID 410; calls by dose curve;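 also: -100% = full effect of reference inhibitor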)
# Summary of the method: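 O-Demethylation of luciferin 6' methyl ether by human CYP1A2 is monitored as luciferase luminescence. Substrate sits at Km (100uM); enzyme is 20nM. Values are scaled to 57 uM furafylline as maximal inhibition.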
# [7] = Stat Signaling Pathway (AID 446; active = well fitted curve in either direction with a large enough effect, not every such curve was filed as active;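 also: ME-180 cervical cancer cells given 40 pM IL-6 alongside compound; SIE-controlled beta-lactamase reporter measured as 460/530 nm FRET emission ratio; % is scaled to controls: 0 for no effect and ±100 for the full control effect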); settings: ME-180 (cervical carcinoma) SIE beta-lactamase reporter, IL-6 stimulated, 5 h; at 7.69 µM (top of the series) unless noted
# Summary of the method: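 Normalization used AC90 stimulation (300 pM IL-6) and AC90 inhibition (125 nM pan-JAK inhibitor at 40 pM IL-6). The underlying signal is SIE-driven beta-lactamase in ME-180 cells after 5 h IL-6 exposure with compound.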
# [8] = target: Glucocorticoid receptor (Homo sapiens) (UniProt P04150); test: GR-GFP Redistribution (AID 450;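 active = compounds whose dose series gives a full or clear partial fitted curve of increased nuclear translocation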; also: potency is read from the fitted curve at half-maximal effect); settings: U2OS GR-GFP nuclear translocation, laser cytometry, 2 h
# [9] = target: Glucocorticoid receptor (Homo sapiens) (UniProt P04150); test: GR-EFC Redistribution (AID 451; calls by dose curve; also: potency is read from the fitted curve at half-maximal effect); settings: CHO-K1 GR-EFC translocation, beta-gal luminescence, 2 h
# Summary of the method: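 Translocation of GR-ED fusion to nuclear EA restores b-gal, read by luminescence after 1 h room-temperature detection. Engineered CHO-K1 biosensor cells, 1,000/well, exposed 2 h at 37 C to titrations up to 46 uM final.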
# [10] = target: Mitogen-activated protein kinase 10 (Mus musculus) (UniProt Q61831); test: JNK3 AlphaScreen Assay (AID 530; active = well fitted curve in either direction with a large enough effect, not every such curve was filed as active;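 also: kinase came from lysate of stimulated human HepG2 cells; signal reports phosphorylation of biotinylated GST-cJun 1-79 at Ser73 with 10 µM ATP; % is scaled to controls: 0 for no effect and ±100 for the full control effect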)
# Summary of the method: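 qHTS titrations with 15 min compound pre-incubation before adding ATP (10 uM final). Read-out: AlphaScreen of Ser73-phosphorylated biotin-GST-cJun using HepG2 lysate JNK3 activated by IL-1β and TNFα.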
# [11] = target: 3',5'-cyclic-AMP phosphodiesterase 4B (Homo sapiens) (UniProt Q07343); test: qHTS Assay for Inhibitors of PDE-IV (AID 607; active = well fitted activation curve with a large enough effect in the main read-out, with a control signal flat, not every such curve was filed as active; also: % of control where 0% means no effect)
# Summary of the method: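 HEK293 ACTOne cells with CNG channel (1000/well), endogenous PDE4; membrane potential dye, compounds up to 22.9 uM final. Fluorescence Ex 535/Em 590; RO 20-1724 (100 uM final) as reference.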
# [12] = target: Cytochrome P450 2C9 (Homo sapiens) (UniProt P11712); test: qHTS Assay for Inhibitors and Substrates of Cytochrome P450 2C9 (AID 883); also: potency is read from the fitted curve at half-maximal effect; nearly all actives have a fitted effect of over 60% in size
# Summary of the method: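 Turnover of Luciferin-H (100uM, KM) by 10nM human CYP2C9 was measured over 60 min at 37C with NADPH regeneration; inhibitors and some substrates reduce luminescence. Data normalized to sulphaphenazole 57uM.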
# [13] = Cell Viability qHTS for small molecule stabilizers of the endoplasmic reticulum resident proteome (AID 1508629); settings: cell viability counter-screen, 100 nM thapsigargin for final 4 h;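 also: potency is read from the fitted curve at half-maximal effect; compound exposure about 46 h in total before the viability read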
# [14] = target: Rap guanine nucleotide exchange factor 3 (Homo sapiens) (UniProt O95398); test: Confirmatory qHTS for agonist of cAMP-regulated guanine nucleotide exchange factor 3 (EPAC1) (AID 1645881);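 also: EPAC1 catalysed release of BODIPY-GDP from Rap1B seen as fluorescence loss; 100% = effect of cAMP agonist control; nearly all actives have a fitted effect of over 75% in size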
# [15] = target: Rap guanine nucleotide exchange factor 4 (Homo sapiens) (UniProt Q8WZA2); test: Confirmatory qHTS for agonist of cAMP-regulated guanine nucleotide exchange factor 4 (EPAC2) (AID 1645884);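 also: nucleotide exchange releases bodipy-GDP from Rap1 and this lowers its fluorescence; % is scaled to controls: 0 for no effect and ±100 for the full control effect; nearly all actives have a fitted effect of over 65% in size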
# [16] = target: Rap guanine nucleotide exchange factor 4 (Homo sapiens) (UniProt Q8WZA2); test: Confirmatory qHTS for antagonist of cAMP-regulated guanine nucleotide exchange factor 4 (EPAC2) (AID 1645885); also: % is scaled to controls: 0 for no effect and ±100 for the full control effect; nearly all actives have a fitted effect of over 25% in size
# [17] = target: Cytochrome P450 3A4 (Homo sapiens) (UniProt P08684); test: qHTS Assay for Inhibitors and Substrates of Cytochrome P450 3A4 (AID 884); also: potency is read from the fitted curve at half-maximal effect; nearly all actives have a fitted effect of over 50% in size
# Summary of the method: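 Luminescent readout of luciferin produced by CYP3A4 (20 nM) dealkylation of Luciferin-PPXE, 25 uM (its KM). NADPH-driven reaction ran 60 min at RT after 10 min compound preincubation; data scaled to 57 uM ketoconazole as 100% inhibition.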
# Sequence of Rap guanine nucleotide exchange factor 4 (Homo sapiens) (Q8WZA2 whole entry, looked up): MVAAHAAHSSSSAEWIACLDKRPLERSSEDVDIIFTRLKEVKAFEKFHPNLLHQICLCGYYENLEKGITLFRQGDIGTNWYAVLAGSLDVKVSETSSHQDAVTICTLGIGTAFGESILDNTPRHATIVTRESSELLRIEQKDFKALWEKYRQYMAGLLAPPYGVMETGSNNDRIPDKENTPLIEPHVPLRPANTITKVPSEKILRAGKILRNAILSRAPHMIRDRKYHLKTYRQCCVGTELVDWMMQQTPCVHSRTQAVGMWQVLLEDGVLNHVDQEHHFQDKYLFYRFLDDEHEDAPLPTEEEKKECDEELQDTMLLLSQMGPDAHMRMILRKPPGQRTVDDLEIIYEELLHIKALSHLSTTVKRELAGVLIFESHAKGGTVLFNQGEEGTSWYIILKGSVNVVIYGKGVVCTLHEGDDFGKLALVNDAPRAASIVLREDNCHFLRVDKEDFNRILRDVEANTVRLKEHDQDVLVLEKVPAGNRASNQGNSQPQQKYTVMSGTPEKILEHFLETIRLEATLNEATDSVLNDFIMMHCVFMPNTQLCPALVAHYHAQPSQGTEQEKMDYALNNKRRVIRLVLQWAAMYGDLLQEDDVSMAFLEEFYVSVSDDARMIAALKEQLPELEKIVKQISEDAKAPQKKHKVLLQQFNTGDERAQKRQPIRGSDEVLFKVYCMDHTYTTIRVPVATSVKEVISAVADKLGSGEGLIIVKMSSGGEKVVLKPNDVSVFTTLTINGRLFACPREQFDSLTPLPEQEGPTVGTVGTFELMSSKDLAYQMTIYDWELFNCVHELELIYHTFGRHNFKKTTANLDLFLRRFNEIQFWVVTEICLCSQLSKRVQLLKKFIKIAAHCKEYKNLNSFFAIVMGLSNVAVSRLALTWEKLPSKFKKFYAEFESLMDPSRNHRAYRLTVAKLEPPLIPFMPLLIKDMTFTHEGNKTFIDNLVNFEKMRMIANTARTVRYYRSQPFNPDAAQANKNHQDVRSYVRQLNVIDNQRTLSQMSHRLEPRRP
# Sequence of Glucocorticoid receptor (Homo sapiens) (P04150 whole entry, looked up, the tested form may be a part): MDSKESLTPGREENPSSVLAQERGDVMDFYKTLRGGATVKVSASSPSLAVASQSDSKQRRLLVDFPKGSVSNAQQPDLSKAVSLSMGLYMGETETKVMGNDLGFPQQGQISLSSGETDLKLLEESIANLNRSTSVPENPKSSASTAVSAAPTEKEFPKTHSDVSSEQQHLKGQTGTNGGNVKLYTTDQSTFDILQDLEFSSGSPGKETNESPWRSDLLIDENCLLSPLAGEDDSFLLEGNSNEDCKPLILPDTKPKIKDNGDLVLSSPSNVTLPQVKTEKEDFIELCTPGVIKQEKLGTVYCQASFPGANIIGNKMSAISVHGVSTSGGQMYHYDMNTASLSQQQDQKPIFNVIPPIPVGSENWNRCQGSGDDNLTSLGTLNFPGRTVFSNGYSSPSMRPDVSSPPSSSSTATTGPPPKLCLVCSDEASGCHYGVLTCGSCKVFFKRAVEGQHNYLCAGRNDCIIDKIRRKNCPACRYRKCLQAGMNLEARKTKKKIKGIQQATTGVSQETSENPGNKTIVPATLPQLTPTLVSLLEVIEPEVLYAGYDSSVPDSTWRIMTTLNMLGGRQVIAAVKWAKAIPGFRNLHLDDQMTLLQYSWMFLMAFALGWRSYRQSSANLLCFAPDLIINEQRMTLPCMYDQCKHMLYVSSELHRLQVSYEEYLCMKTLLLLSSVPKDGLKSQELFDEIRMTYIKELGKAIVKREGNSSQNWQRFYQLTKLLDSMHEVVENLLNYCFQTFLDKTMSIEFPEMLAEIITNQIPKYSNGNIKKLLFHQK
# Sequence of Lysosomal acid glucosylceramidase (Homo sapiens) (P04062 whole entry, looked up): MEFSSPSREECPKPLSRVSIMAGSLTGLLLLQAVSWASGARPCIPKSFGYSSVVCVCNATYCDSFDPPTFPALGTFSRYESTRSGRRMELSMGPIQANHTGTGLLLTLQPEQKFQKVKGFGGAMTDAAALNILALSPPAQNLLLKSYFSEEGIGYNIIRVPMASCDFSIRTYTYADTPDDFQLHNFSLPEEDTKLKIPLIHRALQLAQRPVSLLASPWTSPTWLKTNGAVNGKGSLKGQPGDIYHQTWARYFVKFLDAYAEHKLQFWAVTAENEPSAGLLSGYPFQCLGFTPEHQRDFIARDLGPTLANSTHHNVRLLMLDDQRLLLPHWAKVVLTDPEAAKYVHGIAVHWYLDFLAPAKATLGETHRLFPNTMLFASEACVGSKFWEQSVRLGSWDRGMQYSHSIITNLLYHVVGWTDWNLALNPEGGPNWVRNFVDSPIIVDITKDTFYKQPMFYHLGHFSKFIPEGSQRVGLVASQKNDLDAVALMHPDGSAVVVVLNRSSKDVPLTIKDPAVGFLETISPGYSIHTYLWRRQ
# Sequence of 3',5'-cyclic-AMP phosphodiesterase 4B (Homo sapiens) (Q07343 whole entry, looked up): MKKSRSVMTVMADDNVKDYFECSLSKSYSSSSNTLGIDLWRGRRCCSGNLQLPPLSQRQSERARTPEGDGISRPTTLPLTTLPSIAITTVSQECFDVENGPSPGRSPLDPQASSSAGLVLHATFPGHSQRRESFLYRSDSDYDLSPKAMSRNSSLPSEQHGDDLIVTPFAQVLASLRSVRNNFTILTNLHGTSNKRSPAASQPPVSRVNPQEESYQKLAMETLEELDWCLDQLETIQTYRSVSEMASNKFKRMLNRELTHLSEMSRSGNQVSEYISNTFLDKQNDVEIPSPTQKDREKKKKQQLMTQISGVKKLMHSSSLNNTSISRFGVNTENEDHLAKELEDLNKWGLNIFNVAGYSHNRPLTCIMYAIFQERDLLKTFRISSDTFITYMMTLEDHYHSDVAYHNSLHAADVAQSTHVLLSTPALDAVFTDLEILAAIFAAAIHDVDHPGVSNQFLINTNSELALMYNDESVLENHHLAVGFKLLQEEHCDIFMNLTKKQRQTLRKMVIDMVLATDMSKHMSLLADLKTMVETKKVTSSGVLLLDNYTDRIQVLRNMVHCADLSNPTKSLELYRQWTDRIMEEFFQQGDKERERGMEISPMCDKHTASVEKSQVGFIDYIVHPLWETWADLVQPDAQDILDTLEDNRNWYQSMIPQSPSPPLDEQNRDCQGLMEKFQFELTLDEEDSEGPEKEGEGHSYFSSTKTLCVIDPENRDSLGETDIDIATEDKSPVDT
# Sequence of Cytochrome P450 2C9 (Homo sapiens) (P11712 whole entry, looked up): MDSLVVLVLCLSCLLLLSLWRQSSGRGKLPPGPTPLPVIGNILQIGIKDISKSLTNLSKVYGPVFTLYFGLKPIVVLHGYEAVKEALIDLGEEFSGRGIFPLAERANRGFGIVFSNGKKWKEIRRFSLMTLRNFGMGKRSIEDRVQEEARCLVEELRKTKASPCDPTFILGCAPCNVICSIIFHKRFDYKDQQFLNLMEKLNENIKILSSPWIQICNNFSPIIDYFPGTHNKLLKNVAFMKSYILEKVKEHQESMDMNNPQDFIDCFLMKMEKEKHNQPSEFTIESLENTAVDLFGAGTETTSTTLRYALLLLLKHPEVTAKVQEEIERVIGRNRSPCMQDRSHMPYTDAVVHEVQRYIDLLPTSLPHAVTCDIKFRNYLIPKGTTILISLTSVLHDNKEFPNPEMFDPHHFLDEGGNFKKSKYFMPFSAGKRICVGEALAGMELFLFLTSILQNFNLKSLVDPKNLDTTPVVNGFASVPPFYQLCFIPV
# Sequence of Phospholipid hydroperoxide glutathione peroxidase GPX4 (Homo sapiens) (P36969 whole entry, looked up): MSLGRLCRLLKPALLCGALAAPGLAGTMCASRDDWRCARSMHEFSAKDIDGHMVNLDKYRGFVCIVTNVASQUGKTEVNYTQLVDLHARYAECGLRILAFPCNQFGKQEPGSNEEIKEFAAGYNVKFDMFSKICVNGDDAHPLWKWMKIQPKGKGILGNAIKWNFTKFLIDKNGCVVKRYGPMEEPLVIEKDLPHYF
# Sequence of Cytochrome P450 3A4 (Homo sapiens) (P08684 whole entry, looked up): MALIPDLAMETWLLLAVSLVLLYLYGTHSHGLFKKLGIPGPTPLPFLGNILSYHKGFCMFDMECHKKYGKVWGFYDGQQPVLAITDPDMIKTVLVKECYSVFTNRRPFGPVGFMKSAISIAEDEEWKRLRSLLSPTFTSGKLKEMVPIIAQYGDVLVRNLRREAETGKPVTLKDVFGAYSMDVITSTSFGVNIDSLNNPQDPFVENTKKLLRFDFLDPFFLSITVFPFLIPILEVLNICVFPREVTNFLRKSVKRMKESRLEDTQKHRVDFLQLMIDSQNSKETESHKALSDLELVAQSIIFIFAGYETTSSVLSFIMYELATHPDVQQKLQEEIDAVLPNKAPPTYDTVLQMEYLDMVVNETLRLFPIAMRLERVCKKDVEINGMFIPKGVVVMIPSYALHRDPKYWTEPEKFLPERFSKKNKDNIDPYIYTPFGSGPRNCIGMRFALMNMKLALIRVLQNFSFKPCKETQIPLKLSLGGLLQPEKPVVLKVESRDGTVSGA
# Sequence of Cytochrome P450 1A2 (Homo sapiens) (P05177 whole entry, looked up): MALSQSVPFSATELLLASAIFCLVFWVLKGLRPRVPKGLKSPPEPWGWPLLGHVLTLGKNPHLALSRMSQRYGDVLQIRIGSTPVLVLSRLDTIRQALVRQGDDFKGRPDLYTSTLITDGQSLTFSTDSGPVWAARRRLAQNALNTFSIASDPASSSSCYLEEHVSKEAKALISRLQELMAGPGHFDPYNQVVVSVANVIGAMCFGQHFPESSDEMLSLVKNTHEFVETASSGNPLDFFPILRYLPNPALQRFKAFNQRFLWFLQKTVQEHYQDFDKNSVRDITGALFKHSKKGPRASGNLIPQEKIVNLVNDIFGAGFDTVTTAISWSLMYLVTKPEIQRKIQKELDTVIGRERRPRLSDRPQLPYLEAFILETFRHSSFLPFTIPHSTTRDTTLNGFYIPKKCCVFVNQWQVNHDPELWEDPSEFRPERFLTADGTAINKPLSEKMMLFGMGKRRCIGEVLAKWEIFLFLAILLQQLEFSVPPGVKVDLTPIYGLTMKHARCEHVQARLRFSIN
smiles,measurement,setting,value
O=C(OC[C@H]1O[C@@H](OC(=O)c2cc(O)c(O)c(O)c2)[C@H](OC(=O)c2cc(O)c(O)c(O)c2)[C@@H](OC(=O)c2cc(O)c(O)c(O)c2)[C@@H]1OC(=O)c1cc(O)c(O)c(O)c1)c1cc(O)c(O)c(O)c1,outcome,[1],inactive
O=C1CC(c2ccc(O)cc2)Oc2cc(O)cc(O)c21 (configuration not stated),outcome,[2],inactive
CN(C)c1cc(NC(=O)CNC(C)(C)C)c(O)c2c1C[C@H]1C[C@H]3[C@H](N(C)C)C(=O)C(C(N)=O)=C(O)[C@]3(O)C(=O)C1=C2O,Potency,[3],inactive
CC(C)=CCc1c2c(c3occ(-c4ccc(O)c(O)c4)c(=O)c3c1O)C=CC(C)(C)O2,Potency,[4],> 11.4 µM (inactive)
same,"activity change, negative = inhibition",[5],-0.16% (inactive)
same,"activity change, negative = inhibition",[6],-3% [at 2.29 µM] (inactive)
same,"activity, negative = inhibition",[7],-4.46% (inactive)
same,Potency,[8],> 46 µM (inactive)
same,Potency,[9],> 9.22 µM (inactive)
same,"activity change, negative = inhibition",[10],-1.7% [at 11.4 µM] (inactive)
same,Potency,[11],inactive
same,Potency,[12],3.16 µM (active)
same,Potency,[13],7.94 µM (active)
same,outcome,[14],inactive
same,outcome,[15],inactive
same,Potency,[16],inactive
O=C1CC(c2ccc(O)cc2)Oc2ccccc21 (configuration not stated),Potency,[17],25.1 µM (active)
